The test system of the experiment is Wnt5a (protein binding on small-molecule microarray). Description: Wnt5a binders on small-molecule microarray, primary screen, biophysical, 635/667 nm fluorescence (AID 1142).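 Note: fluorescence read at 667 nm with signal to noise per printed feature.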 To be noted: 635 nm fluorescence, higher = more signal.
With `C[N+](C)(C)CCCCNC(=O)[C@H]1C[C@H]2C(=O)N3CCC[C@H]3C(=O)N2[C@H]1c1ccc(O)cc1`, the composite z-score was found to be 0.554. Compound `O=S(=O)(NCCCO)c1ccc(Br)cc1` displayed a composite z-score of 0.191. Compound `Cc1ccc(S(=O)(=O)N2CC(C(=O)O)=CCC2c2ccccc2)cc1` (stereo unspecified) showed a composite z-score of -0.0669. Take `C=CCOC(=O)[C@H]1[C@@H]2C(=O)O[C@@H](c3ccccc3)[C@@H](c3ccccc3)N2[C@@H](c2ccc(OCCOC(=O)[C@@H]3C[C@@H]4C(=O)NCC(=O)N4[C@@H]3c3ccc(O)cc3)cc2)[C@]12C(=O)Nc1ccc(I)cc12`: the composite z-score turned out to be 1.07. For the compound `CC(=O)NCCCC[C@@H]1NC(=O)[C@@H]2C[C@H](C(=O)NCCCCCC[N+](C)(C)C)[C@H](c3cccc(OCCO)c3)N2C1=O`, the composite z-score was 0.505. Compound `C/C=C/[C@H](CCn1cc([C@H](O)c2ccccc2)nn1)[Si](C)(C)c1ccc(OC)cc1` yielded a composite z-score of -0.582. The compound `CCCNC(=O)[C@@]1(C)c2ccccc2C(=O)N(Cc2cc(C(F)(F)F)cc(C(F)(F)F)c2)[C@H]1c1ccc(CO)cc1` came in with a composite z-score of -0.332. As to `C=C(CCCC)/C(=C/C[C@H](OC(C)=O)c1ccc(CO)o1)c1cc(C(=O)OC)ccc1OC`, the composite z-score stood at 0.244. With `C=CCCN(CC#C[C@H]1Oc2ccccc2S(=O)(=O)N2CCC[C@@H]12)S(=O)(=O)c1ccc(C)cc1`, the composite z-score stood at 0.264.

In turn, `CN1C(=O)C2C=CC(C(O)C(c3ccccc3)c3ccccc3)N(Nc3ccccc3)C2C1=O` (stereo unspecified) displayed a composite z-score of 0.35.

`O=C1OCCC/C=C\[C@H]2OC34C=CCN(CCN5CCOCC5)C(=O)[C@H]3N(CCO)C(=O)[C@@H]4C12` (stereo partly specified) had a composite z-score of -0.425. For the compound `COCCOC(=O)N1C(=O)[C@@]2(c3cc(C#CC4(O)CCCCCC4)ccc31)[C@H](c1ccc(O)cc1)N1[C@H](c3ccccc3)[C@H](c3ccccc3)OC(=O)[C@H]1[C@@H]2C(=O)N1CCc2cc(OC)c(OC)cc2C1`, the composite z-score is -0.445.

For `COCCn1c(C(=O)N2CCCC2)cc2c1C[C@H]1CN(C(=O)c3ccccc3)[C@@](Cc3ccc(OC)cc3)(C(=O)OC)[C@@H]21`, the composite z-score was found to be 0.644. Take `Cc1cc(C)c(C(O)C2C=CC3C(=O)NC(=O)C3N2Nc2ccccn2)c(C)c1` (stereo unspecified): the composite z-score was -0.265. The result for `CC(c1ccccc1)C(O)C1C=CC2C(=O)N(Cc3ccccc3)C(=O)C2N1n1cnnc1` (stereo unspecified) reads 0.0618; that for `O=C(NCC(O)CO)[C@@]1(Cc2ccccc2)N=C(c2ccc(OCCCO)cc2)O[C@H]1c1ccccc1` (stereo partly specified), 0.626. Under `CC(c1ccccc1)C(O)C1C=CC2C(=O)N(c3ccccc3)C(=O)C2N1Nc1ccccc1F` (stereo unspecified) stands 0.0426; under `C=CC[C@@]1(C(=O)NCc2ccccc2)N=C(c2ccc(OCCCO)cc2)O[C@@H]1c1ccccc1CN=[N+]=[N-]`, 0.521; under `C=CCN1C(=O)[C@]2(Cc3ccccc31)N=C(c1ccc(OCCCO)cc1)O[C@@H]2c1ccccc1`, 1.2. In the case of `CCCCC(=O)N(Cc1ccccc1F)[C@@H]1CC(C(=O)NCCO)=C[C@H](Oc2c(I)cc(CO)cc2OC)[C@H]1O`, the composite z-score was found to be 1.91. `Cc1c(NC(=O)/C(C#N)=C/C=C/c2ccccc2)c(=O)n(-c2ccccc2)n1C` yielded a composite z-score of 0.17. On to `CC(C)(C)OC(=O)CC[C@]1(C(=O)NCC(O)CO)N=C(c2ccc(OCCCO)cc2)O[C@H]1c1ccccc1CN=[N+]=[N-]` (stereo partly specified), for which the composite z-score worked out at 0.921. `CCCC[C@@H]1C[C@H]1[C@@H](NC(=O)c1ccco1)c1ccccc1` displayed a composite z-score of -0.609. The result for `NC(=O)NCC#Cc1ccc2c(c1)[C@]1(C(=O)N2)[C@H](c2ccccc2OCCO)N2[C@H](c3ccccc3)[C@H](c3ccccc3)OC(=O)[C@H]2[C@@H]1C(=O)N1CCCCCCC1` reads 0.723; that for `C=C(COC)C(=O)CC[C@H](OC(=O)c1cccnc1)c1ccccc1OCCO`, 0.112; that for `C=C(C(=O)CC[C@@H](OC(=O)c1cccnc1)c1ccc(CO)o1)C(C)C`, 0.27. Take `O=C1O[C@H](c2ccccc2)[C@H](c2ccccc2)N2[C@H]1[C@@H](C(=O)Nc1nc3ccccc3s1)[C@]1(C(=O)Nc3ccc(C#CC4=CCCCC4)cc31)[C@H]2c1ccc(OCCO)cc1`: the composite z-score was 0.706. `COCCOC(=O)N1C(=O)[C@@]2(c3cc(C#Cc4ccc(OC)cc4)ccc31)[C@H](C(N)=O)[C@H]1C(=O)O[C@H](c3ccccc3)[C@H](c3ccccc3)N1[C@@H]2c1ccc(O)cc1` showed a composite z-score of 0.115. For `CN1C(=O)C2C(C1=O)C1C=C(c3ccc(CO)cc3)C2C(C2CC2)N1Cc1sc2ccccc2c1Cl` (stereo unspecified), the composite z-score was 0.567.

`CC1CC/C=C\[C@H]2OC34C=CCN(Cn5nnc6ccccc65)C(=O)[C@H]3N(CCCO)C(=O)[C@@H]4C2C(=O)O1` (stereo partly specified): the composite z-score was -0.595. `O=P(NCC1(CC2(c3ccccc3)CO2)CC1)(c1ccccc1)c1ccccc1` (stereo unspecified) displayed a composite z-score of -0.402. The compound `CCOC(=O)C1=CC[C@@H](c2ccccc2)N(S(=O)(=O)c2ccc(C)cc2)[C@H]1c1ccc(C#N)cc1` came in with a composite z-score of 0.344. Turning to `COc1cc(NN2C(C(O)c3ccccc3)C=CC3C(=O)N(c4ccccc4)C(=O)C32)cc(OC)c1OC` (stereo unspecified), the composite z-score is 0.421. In turn, `Cn1c2c(c3ccccc31)C(=O)C1NC2C=CC1(C)C(=O)OCc1ccccc1` (stereo unspecified) had a composite z-score of -0.348.

Regarding `Cc1ccc(S[C@]2(C(=O)NCCN3CCOCC3)CC(=O)N(C3CCCCC3)[C@@H]2c2ccc(CO)cc2)cc1`, the composite z-score was -0.0482.

The compound `COCCOC(=O)N1C(=O)[C@@]2(c3cc(C#CC4=CCCCC4)ccc31)[C@H](c1ccc(OCCO)cc1)N1[C@H](c3ccccc3)[C@H](c3ccccc3)OC(=O)[C@H]1[C@@H]2C(=O)Nc1nc2ccccc2s1` showed a composite z-score of 0.329.

Source of the values: PubChem BioAssay.
